Measurements reported in the supplement of paper PMC10849652.
About 7,900 targets were measured; listed, in parts, are those with a hit and a random draw of the rest. About 0.6% of all pairs of compound and target were hits.

Columns and labels:
Test in all cases: log2 fold change, soluble protein after heating vs DMSO (PISA); higher = thermal stabilisation; K562 cells, 10 uM, 30 min; active = over 0.2 and 3.5 SD of the protein, either way, in both replicates (recomputed)
saracatinib = compound: CN1CCN(CCOc2cc(OC3CCOCC3)c3c(Nc4c(Cl)ccc5c4OCO5)ncnc3c2)CC1 [saracatinib]
Summary of the method: (§1)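 Aliquots of K562 cells (2×10^6 cells/mL) treated with 10 μM compound for 30 min were heated for 3 min over 48°C-58°C. After pooling and extraction in PBS with 0.5% NP-40 at 4°C, soluble protein from a 21,000xg, 90 min spin was quantified by TMTpro 16plex LC-MS/MS with channel sums equalised. Thermal stability is expressed against control samples, from duplicates, as a log2 fold change.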

sotrastaurin = compound: CN1CCN(c2nc(C3=C(c4c[nH]c5ccccc45)C(=O)NC3=O)c3ccccc3n2)CC1 [sotrastaurin]
Summary of the method: as §1

alvocidib = compound: CN1CC[C@H](c2c(O)cc(O)c3c(=O)cc(-c4ccccc4Cl)oc23)[C@H](O)C1 [alvocidib]
Summary of the method: as §1

Tubastatin A = compound: CN1CCc2c(c3ccccc3n2Cc2ccc(C(=O)NO)cc2)C1 [Tubastatin A]
Summary of the method: as §1

[1] = compound: CNC(=O)C1=CC=CC=C1NC2=NC(=NC=C2Cl)NC3=C(C=C(C=C3)N4CCOCC4)OC
Summary of the method: as §1

defactinib = compound: CNC(=O)c1ccc(Nc2ncc(C(F)(F)F)c(NCc3nccnc3N(C)S(C)(=O)=O)n2)cc1 [defactinib]
Summary of the method: as §1

rucaparib = compound: CNCc1ccc(-c2[nH]c3cc(F)cc4c3c2CCNC4=O)cc1 [rucaparib]
Summary of the method: as §1

[2] = compound: CNc1nc(-c2ccc3c(N)n[nH]c3c2)cc(N2C[C@@H](C(=O)NC3CCCCC3)CC[C@H]2C)n1
Summary of the method: as §1

encorafenib = compound: COC(=O)N[C@@H](C)CNc1nccc(-c2cn(C(C)C)nc2-c2cc(Cl)cc(NS(C)(=O)=O)c2F)n1 [encorafenib]
Summary of the method: as §1

[3] = compound: COC(=O)[C@H](CCSC)NC(=O)C1=C(C=C(C=C1)NC[C@H](CS)N)C2=CC=CC=C2
Summary of the method: as §1

Measured: log2 fold change

RAD51 (UniProt Q06609)
Sequence of UniProt Q06609 (Q06609 whole entry, looked up): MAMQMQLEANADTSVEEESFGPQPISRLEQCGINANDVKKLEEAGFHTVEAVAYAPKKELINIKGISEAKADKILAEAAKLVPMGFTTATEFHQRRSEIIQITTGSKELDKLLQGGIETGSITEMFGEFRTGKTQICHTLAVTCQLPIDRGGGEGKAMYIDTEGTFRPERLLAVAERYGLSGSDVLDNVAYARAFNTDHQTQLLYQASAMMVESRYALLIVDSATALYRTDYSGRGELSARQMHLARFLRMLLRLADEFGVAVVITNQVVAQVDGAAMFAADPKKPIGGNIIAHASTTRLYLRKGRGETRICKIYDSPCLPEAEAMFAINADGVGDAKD
inactive: saracatinib -0.013 | sotrastaurin 0.004 | alvocidib -0.002 | Tubastatin A 0.099 | defactinib 0.027 | rucaparib -0.035 | [2] -0.011 | encorafenib 0.005 | [3] -0.041
active: [1] 0.337

RTF2 (UniProt Q9BY42)
Sequence of UniProt Q9BY42 (Q9BY42 whole entry, looked up): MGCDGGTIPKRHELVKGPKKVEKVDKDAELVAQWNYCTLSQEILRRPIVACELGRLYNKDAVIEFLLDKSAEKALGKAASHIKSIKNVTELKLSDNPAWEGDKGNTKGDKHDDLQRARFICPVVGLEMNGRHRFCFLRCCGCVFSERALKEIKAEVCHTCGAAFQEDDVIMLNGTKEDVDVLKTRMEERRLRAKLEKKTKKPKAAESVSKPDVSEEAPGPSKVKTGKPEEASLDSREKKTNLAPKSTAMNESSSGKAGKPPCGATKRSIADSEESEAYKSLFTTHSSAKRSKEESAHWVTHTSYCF
inactive: saracatinib -0.021 | sotrastaurin -0.007 | alvocidib -0.01 | Tubastatin A 0.099 | [1] 0.083 | defactinib -0.151 | rucaparib 0.027 | [2] -0.142 | encorafenib 0.058 | [3] -0.045

SLC18B1 (UniProt Q6NT16)
Sequence of UniProt Q6NT16 (Q6NT16 whole entry, looked up): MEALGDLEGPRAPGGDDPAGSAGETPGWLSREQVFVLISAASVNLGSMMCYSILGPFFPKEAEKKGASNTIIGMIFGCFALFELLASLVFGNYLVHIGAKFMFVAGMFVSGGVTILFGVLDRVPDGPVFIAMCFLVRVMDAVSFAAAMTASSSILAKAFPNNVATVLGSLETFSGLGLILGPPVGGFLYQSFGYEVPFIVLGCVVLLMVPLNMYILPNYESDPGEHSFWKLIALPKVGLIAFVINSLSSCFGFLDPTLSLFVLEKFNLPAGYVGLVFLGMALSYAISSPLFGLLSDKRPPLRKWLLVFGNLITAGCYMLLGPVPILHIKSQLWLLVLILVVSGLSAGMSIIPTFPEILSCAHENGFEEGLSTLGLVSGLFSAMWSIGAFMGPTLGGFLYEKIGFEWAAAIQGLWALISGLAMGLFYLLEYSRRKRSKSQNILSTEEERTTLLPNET
inactive: saracatinib 0.021 | sotrastaurin 0.023 | alvocidib 0.02 | Tubastatin A 0.04 | [1] 0.061 | defactinib 0.094 | rucaparib -0.012 | [2] -0.071 | encorafenib 0.012 | [3] 0.056

SERINC3 (UniProt Q13530)
Sequence of UniProt Q13530 (Q13530 whole entry, looked up): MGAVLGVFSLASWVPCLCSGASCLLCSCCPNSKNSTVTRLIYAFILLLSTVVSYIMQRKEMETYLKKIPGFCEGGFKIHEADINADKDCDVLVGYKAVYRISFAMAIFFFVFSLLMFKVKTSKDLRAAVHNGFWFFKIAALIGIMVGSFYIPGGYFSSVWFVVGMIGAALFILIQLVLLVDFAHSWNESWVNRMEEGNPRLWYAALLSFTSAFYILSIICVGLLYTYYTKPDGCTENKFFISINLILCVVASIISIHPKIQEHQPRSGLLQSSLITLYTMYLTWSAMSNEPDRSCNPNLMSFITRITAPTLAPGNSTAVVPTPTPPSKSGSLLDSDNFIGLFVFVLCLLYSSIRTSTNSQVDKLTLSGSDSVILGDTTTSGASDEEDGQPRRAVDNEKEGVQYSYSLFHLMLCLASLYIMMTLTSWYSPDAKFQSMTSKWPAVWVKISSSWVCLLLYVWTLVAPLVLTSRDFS
inactive: saracatinib 0.002 | sotrastaurin 0.119 | alvocidib 0.134 | Tubastatin A -0.06 | [1] -0.043 | defactinib -0.016 | rucaparib 0.006 | [2] -0.216 | encorafenib -0.017 | [3] -0.065

SETD3 (UniProt Q86TU7)
Sequence of UniProt Q86TU7 (Q86TU7 whole entry, looked up): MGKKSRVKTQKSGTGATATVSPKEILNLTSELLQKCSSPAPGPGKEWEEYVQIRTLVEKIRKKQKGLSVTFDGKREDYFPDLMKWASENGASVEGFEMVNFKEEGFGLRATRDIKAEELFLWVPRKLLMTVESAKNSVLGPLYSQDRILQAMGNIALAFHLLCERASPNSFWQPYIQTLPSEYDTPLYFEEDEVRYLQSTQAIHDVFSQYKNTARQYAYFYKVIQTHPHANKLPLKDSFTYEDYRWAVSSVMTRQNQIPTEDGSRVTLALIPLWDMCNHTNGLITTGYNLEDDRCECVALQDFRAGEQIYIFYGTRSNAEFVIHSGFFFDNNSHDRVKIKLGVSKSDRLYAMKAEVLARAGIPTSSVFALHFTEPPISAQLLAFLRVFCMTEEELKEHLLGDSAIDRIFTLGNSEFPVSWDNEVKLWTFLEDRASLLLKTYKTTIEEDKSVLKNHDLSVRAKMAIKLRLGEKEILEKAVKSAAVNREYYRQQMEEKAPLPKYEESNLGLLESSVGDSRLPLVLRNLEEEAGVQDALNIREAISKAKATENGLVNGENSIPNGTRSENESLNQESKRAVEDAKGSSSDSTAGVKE
inactive: saracatinib 0.008 | sotrastaurin 0.012 | alvocidib -0.071 | Tubastatin A -0.056 | [1] 0.014 | defactinib -0.004 | rucaparib 0.022 | [2] 0.032 | encorafenib -0.009 | [3] 0

SEPTIN5 (UniProt G3XAH0)
inactive: saracatinib 0.045 | sotrastaurin 0.023 | alvocidib -0.033 | Tubastatin A -0.038 | [1] 0.042 | defactinib -0.023 | [2] 0.032 | [3] 0.028
